# Assay results taken from ChEMBL document CHEMBL3988442, “University of Dundee, Small-Polar-MMV Screening Library” (2021).
# Hit rate of the full screen: of about 69,000 compounds, about 1,000 (1.4%) showed an effect of 50% or more. The sample as a whole holds a higher share of strong results than the screen did.
# System: Leishmania donovani
# Test: Leishmania intramacrophage assay
# Assay type: functional, organism-based
# Parameters: scale not given: in the data most compounds retested in dose-response had high values
smiles,measurement,setting,value
COc1ccc(OCC(=O)NS(=O)(=O)c2ccc(Br)s2)cc1,Percent Effect,30 µM,-22.07%
Cc1occc1C(=O)N1CCCn2cnc(CN3CCCC3=O)c2C1,Percent Effect,"30.3 µM, […]",1.546%
CCOc1ccc(NC(C)=O)cc1S(=O)(=O)Nc1ccon1,Percent Effect,"30.3 µM, […]",32.01%
CC(C)C(=O)Nc1ncn(Cc2cccc(Br)c2)n1,Percent Effect,"30.3 µM, […]",26.25%
O=C(c1ccoc1)N1CC[C@@H]2O[C@@H](COCC3CCOCC3)CC[C@@H]21,Percent Effect,"30.3 µM, […]",5.212%
Cn1nccc1C(=O)N1CCC(c2nnsc2S(C)(=O)=O)CC1,Percent Effect,"30.3 µM, […]",17.02%
Cn1ncc(Cl)c1C(=O)N1CCC(c2nnsc2S(C)(=O)=O)CC1,Percent Effect,"30.3 µM, […]",50.11%
Cn1nc(C2CC2)cc1C(=O)N1CCC(c2nnsc2S(C)(=O)=O)CC1,Percent Effect,"30.3 µM, […]",16.49%
N#Cc1ccc(C(=O)N2CC[C@H]3[C@H]2CCN3CC2CCOCC2)cc1.O=C(O)C(F)(F)F,Percent Effect,"30.3 µM, […]",9.058%
Cc1nc(CNc2ccccc2CCC(F)(F)F)cs1,Percent Effect,"30.3 µM, […]",6.456%
O=C(Nc1nccs1)c1csc(NC2CCCC2)n1,Percent Effect,"30.3 µM, […]",48.24%
Cc1cccc(NC(=O)c2csc(NCC(C)C)n2)n1,Percent Effect,"30.3 µM, […]",-8.581%
Cc1cnc(NC(=O)c2csc(NCC(C)C)n2)s1,Percent Effect,"30.3 µM, […]",62.13%
O=C(Nc1ccccn1)c1csc(NC2CCCC2)n1,Percent Effect,"30.3 µM, […]",-23.02%
Cc1cnc(NC(=O)c2csc(NC3CCCC3)n2)s1,Percent Effect,"30.3 µM, […]",92.33%
CC(=O)NCC1CCC2(CCN(c3nccc(C4CCCC4)n3)CC2)O1 (stereo not given),Percent Effect,"30.3 µM, […]",3.551%
Cn1cc(N2CC3(COCCN(Cc4ccccn4)C3)OCC2=O)cn1.O=C(O)C(F)(F)F (stereo not given),Percent Effect,"30.3 µM, […]",33.72%
COc1cccc(C(=O)NCC2CCN(C(=O)c3ccoc3)CC2)c1,Percent Effect,"30.3 µM, […]",42%
CCn1cc(CN2C[C@H]3CC[C@@H]2CN(C(=O)c2ccncc2)C3)cn1,Percent Effect,"30.3 µM, […]",-21.9%
CCC(C)c1csc(NC(=O)Cc2csc(-c3nnc[nH]3)n2)n1 (stereo not given),Percent Effect,"30.3 µM, […]",56.95%
CC(C)c1nnc(NC(=O)Cc2csc(-c3nnc[nH]3)n2)s1,Percent Effect,"30.3 µM, […]",6.395%
CCC(C)c1csc(NC(=O)c2sc(-c3nnc[nH]3)nc2C)n1 (stereo not given),Percent Effect,"30.3 µM, […]",32.74%
CSc1ccccc1-n1ccnc1-c1cn(C2CCNCC2)nn1,Percent Effect,"30.3 µM, […]",-6.736%
Cc1ccc2[nH]c(-c3cn(C4CCNCC4)nn3)nc2c1C,Percent Effect,"30.3 µM, […]",79.71%
Cc1ccc(-n2ccnc2-c2cn(C3CCNCC3)nn2)c(Cl)c1,Percent Effect,"30.3 µM, […]",17.13%
OCCc1ccccc1-n1ccnc1-c1cn(C2CCNCC2)nn1,Percent Effect,"30.3 µM, […]",-17.07%
Clc1ccccc1CCn1ccnc1-c1cn(C2CCNCC2)nn1,Percent Effect,"30.3 µM, […]",-11.26%
Cc1cc2nc(-c3cn(C4CCNCC4)nn3)[nH]c2cc1C,Percent Effect,"30.3 µM, […]",79.71%
Cc1c(C)c(C)c2[nH]c(-c3cn(C4CCNCC4)nn3)nc2c1C,Percent Effect,"30.3 µM, […]",88.31%
Cc1cccc2[nH]c(-c3cn(C4CCNCC4)nn3)nc12,Percent Effect,"30.3 µM, […]",8.553%
COc1cccc(CCn2ccnc2-c2cn(C3CCNCC3)nn2)c1,Percent Effect,"30.3 µM, […]",-3.244%
CCCc1noc(CN2CCOCC2C)n1 (stereo not given),Percent Effect,"30.3 µM, […]",-25.75%
COCc1noc(Cn2ncn3cccc3c2=O)n1,Percent Effect,"30.3 µM, […]",-34.29%
Cc1nccc(N[C@H]2CN(C(=O)CN3CCOCC3)C[C@@H]2C(C)C)n1,Percent Effect,"30.3 µM, […]",9.574%
CC(C)n1cnc2c1C(C(=O)N1CCOCC1)N(CC1CC1)CC2.O=C(O)C(F)(F)F (stereo not given),Percent Effect,"30.3 µM, […]",17.66%
O=C(NCc1ccccn1)Nc1ccc2[nH]nnc2c1,Percent Effect,"30.3 µM, […]",23.78%
Cn1ccc(CN2CCCC23CCN(Cc2ccccc2F)CC3)n1.O=C(O)C(F)(F)F.O=C(O)C(F)(F)F,Percent Effect,"30.3 µM, […]",36.62%
O=C(O)[C@@H]1CN(Cc2ccc3nsnc3c2)C[C@H]1c1cccnc1,Percent Effect,"30.3 µM, […]",23.58%
Cc1ccccc1-c1noc(CN2CCn3c(nnc3C3CC3)C2)n1,Percent Effect,"30 µM, 30.03 µM",9.47%
COc1cccc(CN2CC(O)CN(C(=O)C3CCC3)CC2=O)c1OC (stereo not given),Percent Effect,"30.3 µM, […]",10.32%
COc1c(C2CCCN2C(=O)c2ccoc2C)c(C)nn1C (stereo not given),Percent Effect,"30.3 µM, […]",0.8433%
Cc1nn(C)cc1C(=O)NCc1cc(N(C)C)nc2ccccc12,Percent Effect,"30.3 µM, […]",27.45%
Cc1nn(C)c(C)c1C(=O)NCc1cc(N(C)C)nc2ccccc12,Percent Effect,"30.3 µM, […]",50.16%
CCn1nc(C)cc1C(=O)NCc1cc(N(C)C)nc2ccccc12,Percent Effect,"30.3 µM, […]",34.59%
CCOC(=O)C1(Cc2ccc(Cl)cc2)CCN(Cc2ncc[nH]2)CC1,Percent Effect,"30.3 µM, […]",14.14%
CNc1ncc(CN(C)C(=O)c2ccccc2C2CCNC2)cn1 (stereo not given),Percent Effect,"30.3 µM, […]",-3.65%
N#Cc1c(Cl)nsc1NCc1ccc(N2CCCC(C(N)=O)C2)cc1 (stereo not given),Percent Effect,"30.3 µM, […]",27.85%
N#Cc1c(Cl)nsc1NCc1ccc(N2CCC(CO)CC2)cc1,Percent Effect,"30.3 µM, […]",13.7%
CN(C)c1ncccc1CNc1snc(Cl)c1C#N,Percent Effect,"30.3 µM, […]",-27.87%
N#Cc1c(Cl)nsc1NCc1cccnc1OC1CCCC1,Percent Effect,"30.3 µM, […]",98.68%
O=S(=O)(NCc1cccnc1OC1CCCC1)N1CCCCC1,Percent Effect,"30.3 µM, […]",-4.69%
Cc1ncsc1C(=O)NCc1ccnc(OCC(F)(F)F)c1,Percent Effect,30 µM,34.79%
N#Cc1c(Cl)nsc1NCc1cccnc1OCC(F)(F)F,Percent Effect,"30.3 µM, […]",71.75%
CC(O)CNC(=O)NCc1cccnc1OC1CCCC1 (stereo not given),Percent Effect,"30 µM, 30.03 µM",16.57%
N#Cc1c(Cl)nsc1NCc1ccnc(OCC(F)(F)F)c1,Percent Effect,"30.3 µM, […]",96.62%
Cc1n[nH]cc1CNCc1ccnc(OCC(F)(F)F)c1.Cl,Percent Effect,"30.3 µM, […]",28.01%
COc1ncccc1CNc1snc(Cl)c1C#N,Percent Effect,"30.3 µM, […]",30.49%
N#Cc1c(Cl)nsc1NCc1ccc(N2CCSCC2)cc1,Percent Effect,"30.3 µM, […]",88.25%
COc1ncc(-c2ccc(NC(C)=O)cc2)c(OC)n1,Percent Effect,"30.3 µM, […]",5.344%
CCOCC1CN(C(=O)C2CCOCC2)Cc2cnn(C)c21 (stereo not given),Percent Effect,"30.3 µM, […]",-4.533%
COCCN1C[C@@H]2[C@@H](OC)CCN(Cc3cccs3)[C@@H]2C1.O=C(O)C(F)(F)F.O=C(O)C(F)(F)F,Percent Effect,"30.3 µM, […]",25.04%
NC(=O)Cn1cc(NC(=O)N2CCSCC2)cn1,Percent Effect,30 µM,-2.179%
CCOc1ccc2nc(NC(=O)c3c(C(=O)O)cnn3C)sc2c1,Percent Effect,"30.3 µM, […]",4.578%
Cc1c(Cl)ccc2ccc(NC(CO)CO)nc12,Percent Effect,"30.3 µM, […]",6.475%
CC(NC(=O)Cn1cc(C(N)=O)c(-c2ccccc2)n1)C1CC1 (stereo not given),Percent Effect,"30.3 µM, […]",12.7%
CC(C)(C)c1ccc(C(=O)C2CCCN(C(=O)CNS(C)(=O)=O)C2)cc1 (stereo not given),Percent Effect,"30.3 µM, […]",1.067%
CC(C)(N)C(=O)N1CCCC(C(=O)c2ccc(C(C)(C)C)cc2)C1 (stereo not given),Percent Effect,"30.3 µM, […]",91.24%
CC(=O)NCC(=O)N1CCCC(C(=O)c2ccc(C(C)(C)C)cc2)C1 (stereo not given),Percent Effect,"30.3 µM, […]",16.87%
Cc1cc(COC(=O)[C@@H]2Cc3ccccc3CN2S(C)(=O)=O)no1,Percent Effect,"30.3 µM, […]",12.34%
Cc1nccc(NCc2cncc3c2CCN(CCN(C)C)C3)n1,Percent Effect,"30.3 µM, […]",29.74%
Cc1nccc(NCc2cncc3c2CCN(CC2CC2)C3)n1.Cl.Cl,Percent Effect,"30.3 µM, […]",25.61%
Cc1nccc(NCc2cncc3c2CCN(CC2CCOC2)C3)n1.Cl.Cl (stereo not given),Percent Effect,"30.3 µM, […]",55.7%
CCOC(=O)CC1(Nc2nc(C)nc3c2cnn3C)CCCCC1,Percent Effect,"30.3 µM, […]",50.84%
COCC1(Nc2nc(C)nc3c2cnn3C)CCCC1,Percent Effect,"30.3 µM, […]",32.37%
Cc1nc(NC2(CN3CCCCC3)CCCCC2)c2cnn(C)c2n1,Percent Effect,"30.3 µM, […]",21.44%
CCOc1ccccc1C1=CCN(C(=O)C2CCN(C)C(=O)C2)CC1 (stereo not given),Percent Effect,30 µM,-1.516%
O=C1CC(NCc2cccc(O)c2)CN1CCc1cccc(Cl)c1 (stereo not given),Percent Effect,"30.3 µM, […]",24.84%
Cc1nnc(NC(=O)C2CSCN2C(=O)C2CCCC2)s1 (stereo not given),Percent Effect,"30.3 µM, […]",-31.76%
O=C(O)c1cc(-c2ccn(CC3CC3)n2)n2ccccc12,Percent Effect,"30.3 µM, […]",20%
O=C(c1cc(-c2ccn(CC3CC3)n2)n2ccccc12)N1CCOCC1,Percent Effect,"30.3 µM, […]",88.37%
O=C(c1cc(-c2ccn(CC3CC3)n2)n2ccccc12)N1CCCO1,Percent Effect,"30.3 µM, […]",27.45%
O=C(c1ccc(NCc2ccco2)nc1)N1CCc2ccccc21,Percent Effect,"30.3 µM, […]",-1.41%
CC(=O)NC1CCCc2c1[nH]c1ccc(F)cc21 (stereo not given),Percent Effect,"30.3 µM, […]",4.787%
Fc1ccc2[nH]c3c(c2c1)CCN1C(c2ccccn2)N2CCC31CC2 (stereo not given),Percent Effect,"30.3 µM, […]",22.17%
Fc1ccc2[nH]c3c(c2c1)CCN1C(c2ccncc2)N2CCC31CC2 (stereo not given),Percent Effect,"30.3 µM, […]",86.05%
O=C(OCc1ccccc1)N1CC[C@H]2CC(CO)O[C@@H]2C1 (stereo not given in full),Percent Effect,"30.3 µM, […]",-47.27%
CN1CCC(n2nc(Cc3cccc(Cl)c3)nc2Cn2ccnc2)CC1,Percent Effect,"30.3 µM, […]",15.54%
Cc1noc(C)c1CCCNC(=O)C1CCN(C(=O)C2CC2)CC1,Percent Effect,"30.3 µM, […]",-2.423%
CC(C)Cc1noc(C2CCCN(C(=O)CCc3cnn(C)c3)C2)n1 (stereo not given),Percent Effect,"30.3 µM, […]",5.747%
CCCN1CCC(Nc2cc(-c3ccccc3)ccc2OC)CC1,Percent Effect,"30.3 µM, […]",94.4%
CCCN1CCC(NC(=O)c2csc(C)c2-c2ccccc2)CC1,Percent Effect,"30.3 µM, […]",11.13%
CCCN1CCC(NC(=O)Nc2ccc(OC)c(OC)c2)CC1,Percent Effect,"30.3 µM, […]",8.2%
Cc1ccc(C2CCCN(C(=O)c3cnn(C)c3)C2)nc1 (stereo not given),Percent Effect,"30.3 µM, […]",-15.16%
O=C(c1cc(Cl)ccc1F)N1CCCC1Cn1cccn1 (stereo not given),Percent Effect,30 µM,-22.81%
COc1cc(NCc2ccncc2)c(-c2nn[nH]n2)cc1OC,Percent Effect,"30.3 µM, […]",-13.14%
COCCN1C(=O)CCC12CCN(C(=O)CNC(C)=O)CC2,Percent Effect,"30.3 µM, […]",21.99%
COc1cc(-c2cc(C3CCOC3)c(C#N)c(N)n2)ccc1O (stereo not given),Percent Effect,"30.3 µM, […]",14.88%
COCC(=O)NCc1cnc(C)nc1-c1cn(C)c2ccc(OC)cc12,Percent Effect,"30.3 µM, […]",7.699%
COc1ccc2c(c1)c(-c1nc(N(C)C)ncc1CN)cn2C,Percent Effect,"30.3 µM, […]",97.85%
COc1ccc2c(c1)c(-c1nc(C)ncc1CN)cn2C,Percent Effect,"30.3 µM, […]",49%
Cc1ccccc1C(C)NC(=O)CN1CCN(Cc2ccc(Br)s2)CC1 (stereo not given),Percent Effect,"30.3 µM, […]",-13.55%
CCn1cc(NC(=O)NCc2ccc3c(c2)OCO3)cn1,Percent Effect,30 µM,18.35%
O=C(NC1CC(F)(F)C1)[C@]12COC[C@H]1CN(Cc1ccsc1)C2,Percent Effect,"30.3 µM, […]",55.66%
O=C(NC1CC(F)(F)C1)[C@]12COC[C@H]1CN(Cc1ccccc1)C2.O=C(O)C(F)(F)F,Percent Effect,"30.3 µM, […]",18.84%
Cc1ncsc1CN1C[C@@H]2COC[C@]2(C(=O)NC2CC(F)(F)C2)C1.O=C(O)C(F)(F)F,Percent Effect,"30.3 µM, […]",30.87%
